Among all 7,400 compounds or so, about 4,100 (55%) were called active.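 The calls were made as follows: active = inhibition of yeast growth at or above a set limit in either of two repeat tests at 20 µM; inactive = the rest.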 So high a share suggests a set chosen from earlier hits. A selection follows.
Assay: growth inhibitors of tim10-1 mutant yeast, confirmation, single concentration, luminescence, S. cerevisiae (AID 463213);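 also: tim10-1 mutant grown at permissive 25 °C to find synthetic lethal compounds; 0% = DMSO yeast wells and 100% = medium wells without yeast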
Conditions: S. cerevisiae tim10-1 ts strain growth, BacTiter-Glo, 24 h; at 20 µM; active compounds read high

inhibition, inactive:
CCOC(=O)N1CCN(C(=O)c2cc3c(-c4ccc(Cl)cc4)nn(C)c3s2)CC1 22.4%
Cc1ccccc1CC1(CO)CCCN(C(=O)c2cc(-c3ccccc3)no2)C1 (stereo unspecified) 21.1%
COc1cc(C(=O)Nc2nccs2)cc(OC)c1OC 29%
CN1c2ccccc2-c2nc3ccccc3n2C1c1ccco1 (stereo unspecified) 19.8%
Brc1ccc(C2=CC(c3ccco3)n3ncnc3N2)cc1 (stereo unspecified) 18.9%
C=CCNc1nc(Nc2ccc(Cl)cc2)nc(OC)n1 2.4%
CN(C)C(=O)c1ccc2c(c1)C1C3CCC(C3)C1C(c1ccccc1)N2 (stereo unspecified) 25.9%
Cc1ccc(N2C(=O)C(Cc3ccccc3)NC2=S)cc1 (stereo unspecified) 16.7%
CCOC(=O)c1c(N)nn(C(=O)c2ccccc2)c1-c1ccccc1 16.3%
O=C(NCCN1C(=O)S/C(=C\c2cccnc2)C1=O)c1cccc(OC(F)F)c1 27.6%
O=C(COc1ccccc1F)NNC(=O)c1ccc(N2CCCCC2)c([N+](=O)[O-])c1 25.8%
Cc1ccc(C)c(N2CCN(C(=O)CCCCn3c(=O)[nH]c4ccccc4c3=O)CC2)c1 17.4%
O=C(COc1ccccc1Cl)N1N=C(c2cccs2)CC1c1ccco1 (stereo unspecified) 27.8%
COc1ccc(N2C(=O)CC(Sc3n[nH]c(-c4ccc(C)cc4)n3)C2=O)cc1 (stereo unspecified) 24.7%
CCc1nn(CCCC(=O)Nc2ccc(C)cc2C)c(=O)c2cc3occc3n12 -8.95%
COc1ccccc1NC(=O)C1=C(C)Nc2nnnn2C1c1cccc(Br)c1 (stereo unspecified) 28.7%
COc1ccc(-c2oc3ncn(Cc4ccco4)c(=N)c3c2-c2ccc(OC)cc2)cc1 17.6%
COc1cccc(C(=O)Nc2cc3c(cc2Br)OCCCO3)c1 9.95%
CCOC(=O)C/C(C)=N\Nc1ccc([N+](=O)[O-])cc1[N+](=O)[O-] 9.35%
COc1ccc(NC(C)=O)cc1NC(=O)CN1CCN(C2c3ccccc3-c3ccccc32)CC1 15.5%
COc1cc(NS(=O)(=O)c2ccc3ccccc3c2)c2ncccc2c1 27.8%
COc1ccc(CCNCc2c(-c3ccccc3)n(C)c3ccccc23)cc1 19.6%
Cc1ccc2c(c1)C1CN(C)CCC1N2S(=O)(=O)c1ccc(Oc2ccc([N+](=O)[O-])cc2)cc1 (stereo unspecified) 22.1%
Cc1ccc(-c2csc(NC(=O)C3=COCCO3)n2)cc1C 18.2%
CN=c1scc(-c2cc(OC)ccc2OC)n1/N=C/c1c(C)[nH]c2ccccc12 19.1%
Cc1ccc(S(=O)(=O)NC(C(=O)N2CCOCCOCCOCCOCC2)c2ccccc2)cc1 (stereo unspecified) 0.85%
COc1ccc(Nc2nc(N)nc(CSC(=S)N3CCC(C)CC3)n2)cc1 29.9%
O=C(Nc1cccc(F)c1)NC1CCCCCCC1 20.1%

inhibition, active:
CC1=C/C(=N\OS(=O)(=O)c2ccccc2)C=CC1=O 60.8%
O=C(ON=C1CCN(S(=O)(=O)c2ccccc2)CC1)c1ccc(Cl)cc1 61%
N/C(=N\OC(=O)CC1CCCCC1)c1ccccc1 47.9%
COc1ccc(/C(N)=N/OC(=O)CCCc2ccccc2)cc1 48.1%
O=C(Nc1cccc(Cl)c1)c1cncn1-c1ccc(F)cc1 33%
CCOC(=O)Cc1csc(NC(=O)CSc2ccc(Br)cc2)n1 31.3%
Cc1cc(Nc2ccccc2)n(C(=O)c2ccc(N)cc2)n1 39.9%
Nc1ccccc1SC(C[N+](=O)[O-])c1ccccc1 (stereo unspecified) 47.1%
Cc1nonc1C1CCCN1C(=O)c1cc(COc2cccc(C(F)(F)F)c2)on1 (stereo unspecified) 41.6%
CC(=O)/C(=N\Nc1ccc(Cl)cc1Cl)Sc1cccc2cccnc12 43%
COc1ccc(C(=O)COC(=O)c2ccc([N+](=O)[O-])s2)cc1OC 50.6%
COC(C/C=C/C(=O)[C@@H](C)OCc1ccccc1)OC 43.7%
CSC(=S)N/N=C/c1c[nH]c2ccccc12 41.7%
c1ccc(-c2nnc3n2NC(c2ccc4c(c2)OCO4)S3)cc1 (stereo unspecified) 34%
CCc1ccc2oc(-c3ccc(N)cc3)nc2c1 41.8%
O=C(O/N=C(/c1ccccc1)c1ccncc1)c1ccccc1[N+](=O)[O-] 35.3%
CC1CCCC(C)N1C(=O)CN1CCN(c2nc(-c3ccc(F)cc3)cs2)CC1 (stereo unspecified) 37.2%
O=C1c2ccccc2C(=O)c2c1cccc2N1CCN(Cc2ccccc2)CC1 32%
CCN1CCN(C(c2cccnc2)c2cc(Cl)c3cccnc3c2O)CC1 (stereo unspecified) 34%
Cc1onc(NC(=O)c2ccc([N+](=O)[O-])o2)c1Br 45.9%
O=C(CCCN1C(=O)/C(=C/c2ccccc2)SC1=S)Nc1ccc(O)cc1 28.7%
Cc1nn(Cc2ccc(Cl)c(Cl)c2)c(C)c1NC(=O)c1cc(C2CC2)on1 51.2%
CCOc1ccccc1/C=c1\sc2nc(-c3ccco3)nn2c1=O 49.4%
CCOc1ccc(C(c2c(C)[nH][nH]c2=O)c2c(C)[nH][nH]c2=O)cc1OCC 36.1%
COc1ccc(Oc2cn[nH]c2-c2ccc(OC)cc2O)cc1 39.3%
O=C(N/N=C\c1cccc(Br)c1)c1ccccc1-n1cccc1 51.5%
Cc1nonc1C(=O)N/N=C/c1ccc(O)cc1 44.9%
O=C(CSc1cccc2cccnc12)N/N=C/c1cccnc1 36%
Cc1ccc(Nc2nc(-c3ccc(O)cc3O)cs2)nc1 27.6%
O=[N+]([O-])c1c(NCCO)cc(Sc2nc3ccccc3s2)c2nonc12 19%
CCOC(=O)c1ccc(N2C(=O)CC(N3CCC(C(=O)OCC)CC3)C2=O)cc1 (stereo unspecified) 47.8%
O=C1Oc2ccccc2C(=O)/C1=C/c1ccccc1O 55.9%
O=C(NNc1c2ccccc2nc2ccccc12)c1cc2ccccc2cc1O 40.6%
